Source: the supplement of paper PMC6555819

How the values were obtained:
Test in all cases: PBM binding z-score (relative to random genomic background probes); higher = stronger binding; sequences stand for … in GC…GCGATTGACAGCGTAGAATGAAGG
[1] = tested on: PPARg:RXRa DBDmut IVT, anti-RXR (DBD mutation: RXRa K156A/R161A, NR concentration 270 nM, RXRa partner concentration 90 nM)
In short: (§1)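 On custom Agilent 4×180K arrays, double-stranded probes with 34-nt variable regions carried direct-repeat seeds, single-nucleotide variants, half-site ablations or random human genomic background. Ligand-free nuclear receptor dimers were applied for 1 h, and binding was read with antibodies against each partner (one per run). Binding z-scores come from regression-normalized fluorescence, with the random background probes as reference.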

[2] = tested on: PPARg:RXRa IVT, anti-PPARg (NR concentration 270 nM, RXRa partner concentration 90 nM)
In short: as §1

[3] = tested on: PPARg DBDmut:RXRa IVT, anti-PPARg (DBD mutation: PPARg1 K132A/R137A, NR concentration 270 nM, RXRa partner concentration 90 nM)
In short: as §1

[4] = tested on: PPARg DBDmut IVT, anti-PPARg (DBD mutation: PPARg1 K132A/R137A, NR concentration 270 nM)
In short: as §1

[5] = tested on: PPARg homodimer (NR concentration 180 nM)
In short: as §1

[6] = tested on: PXR:RXRa (NR concentration 270 nM, RXRa partner concentration 90 nM)
In short: as §1

[7] = tested on: PXR homodimer (NR concentration 270 nM)
In short: as §1

[8] = tested on: RARa:RXR (NR concentration 270 nM, RXRa partner concentration 90 nM)
In short: as §1

[9] = tested on: RARa homodimer (NR concentration 270 nM)
In short: as §1

[10] = tested on: RARb:RXRa (NR concentration 270 nM, RXRa partner concentration 90 nM)
In short: as §1

[11] = tested on: RARb homodimer (NR concentration 270 nM)
In short: as §1

[12] = tested on: RARg:RXRa (NR concentration 270 nM, RXRa partner concentration 90 nM)
In short: as §1

[13] = tested on: RARg homodimer (NR concentration 270 nM)
In short: as §1

[14] = tested on: RXRa DBDmut IVT, anti-RXR (DBD mutation: RXRa K156A/R161A, NR concentration 90 nM)
In short: as §1

[15] = tested on: RXRa homodimer (NR concentration 180 nM)
In short: as §1

[16] = tested on: THRa:RXRa (NR concentration 90 nM, RXRa partner concentration 90 nM)
In short: as §1

[17] = tested on: THRa homodimer (NR concentration 90 nM)
In short: as §1

[18] = tested on: VDR homodimer (NR concentration 270 nM)
In short: as §1

Work on TAGCCTAGGTCATTCAGGGGCCAGTATTGAAAGC yielded a PBM binding z-score [1] of 1.67, a PBM binding z-score [2] of 2.66 and a PBM binding z-score [3] of -0.277. The PBM binding z-score [4] was -0.0243, the PBM binding z-score [5] was 2.68 and the PBM binding z-score [6] was 2.72. It also gave a PBM binding z-score [7] of -0.361, a PBM binding z-score [8] of 3.99 and a PBM binding z-score [9] of -0.562. For the same sequence, the PBM binding z-score [10] was 3.8, the PBM binding z-score [11] was 3.3 and the PBM binding z-score [12] was 6.04. It also gave a PBM binding z-score [13] of 4.51, a PBM binding z-score [14] of 2.08 and a PBM binding z-score [15] of 2.72. The PBM binding z-score [16] was 3.47, the PBM binding z-score [17] was 0.833 and the PBM binding z-score [18] was 2.03.
TTACCAAGGTGAAAGGTCGTTAATGCACGCCTTG showed a PBM binding z-score [1] of 2.25, a PBM binding z-score [2] of 4.95 and a PBM binding z-score [3] of -0.238. It also gave a PBM binding z-score [4] of 0.567, a PBM binding z-score [5] of 1.27 and a PBM binding z-score [6] of 3.35. For the same sequence, the PBM binding z-score [7] was 0.236, the PBM binding z-score [8] was 4.98 and the PBM binding z-score [9] was 0.00553. It also gave a PBM binding z-score [10] of 2.78, a PBM binding z-score [11] of 2.23 and a PBM binding z-score [12] of 3.93. It also gave a PBM binding z-score [13] of 2.08, a PBM binding z-score [14] of 0.25 and a PBM binding z-score [15] of 5.05. The PBM binding z-score [16] was 3.23, the PBM binding z-score [17] was 0.834 and the PBM binding z-score [18] was 0.976.
Sequence ATATTTAGGTTACATCCGGGTCATTCAGGCTATG has a PBM binding z-score [1] of 6.5, a PBM binding z-score [2] of 6.04 and a PBM binding z-score [3] of 2.49. It also gave a PBM binding z-score [4] of 3.35, a PBM binding z-score [5] of 3.88 and a PBM binding z-score [6] of 3.75. The PBM binding z-score [7] was 3.78, the PBM binding z-score [8] was 4.29 and the PBM binding z-score [9] was 3.08. It also gave a PBM binding z-score [10] of 2.54, a PBM binding z-score [11] of 3.1 and a PBM binding z-score [12] of 3.51. It also gave a PBM binding z-score [13] of 2.31, a PBM binding z-score [14] of 1.39 and a PBM binding z-score [15] of 3.32. It also gave a PBM binding z-score [16] of 4.1, a PBM binding z-score [17] of 3.84 and a PBM binding z-score [18] of 3.54.
Sequence TCATCTAGGTAAAGGTGAAAGTCGAACGATATGA has a PBM binding z-score [1] of 4.03, a PBM binding z-score [2] of 4.69 and a PBM binding z-score [3] of 1.07. It also gave a PBM binding z-score [4] of 0.677, a PBM binding z-score [5] of 1.57 and a PBM binding z-score [6] of 0.89. It also gave a PBM binding z-score [7] of 0.0192, a PBM binding z-score [8] of 1.61 and a PBM binding z-score [9] of 0.277. For the same sequence, the PBM binding z-score [10] was 2.05, the PBM binding z-score [11] was 1.65 and the PBM binding z-score [12] was 1.58. For the same sequence, the PBM binding z-score [13] was 1.28, the PBM binding z-score [14] was 0.923 and the PBM binding z-score [15] was 2.08. The PBM binding z-score [16] was 1.75, the PBM binding z-score [17] was 0.0366 and the PBM binding z-score [18] was 0.215.
TCGAGTAGGTGACCAATGGGGCATTCAGCTTTCT gave a PBM binding z-score [1] of 4.22, a PBM binding z-score [2] of 3.6 and a PBM binding z-score [3] of -0.451. It also gave a PBM binding z-score [4] of -1.19, a PBM binding z-score [5] of -0.701 and a PBM binding z-score [6] of -0.233. For the same sequence, the PBM binding z-score [7] was -1.05, the PBM binding z-score [8] was -0.0879 and the PBM binding z-score [9] was -1.72. For the same sequence, the PBM binding z-score [10] was 0.567, the PBM binding z-score [11] was 0.62 and the PBM binding z-score [12] was 0.353. For the same sequence, the PBM binding z-score [13] was 0.0885, the PBM binding z-score [14] was -0.0137 and the PBM binding z-score [15] was 0.185. It also gave a PBM binding z-score [16] of -0.147, a PBM binding z-score [17] of -0.979 and a PBM binding z-score [18] of -0.776.
With ATATGTAGGTCACATCCGGGTCATTCAGGCTATG the PBM binding z-score [1] was 8.71, the PBM binding z-score [2] was 8.92 and the PBM binding z-score [3] was 2.83. The PBM binding z-score [4] was 2.12, the PBM binding z-score [5] was 3.45 and the PBM binding z-score [6] was 5.25. The PBM binding z-score [7] was 2.96, the PBM binding z-score [8] was 5.31 and the PBM binding z-score [9] was 0.84. It also gave a PBM binding z-score [10] of 4.34, a PBM binding z-score [11] of 4.84 and a PBM binding z-score [12] of 6.67. It also gave a PBM binding z-score [13] of 5.7, a PBM binding z-score [14] of 2.15 and a PBM binding z-score [15] of 5.28. It also gave a PBM binding z-score [16] of 4.65, a PBM binding z-score [17] of 2.94 and a PBM binding z-score [18] of 3.78.
CCAGACAGGTGAGACGGTAACTCAGCCTCGATTA gave a PBM binding z-score [1] of 1.25, a PBM binding z-score [2] of 0.131 and a PBM binding z-score [3] of 0.0493. For the same sequence, the PBM binding z-score [4] was -0.407, the PBM binding z-score [5] was 1 and the PBM binding z-score [6] was -0.403. The PBM binding z-score [7] was 0.193, the PBM binding z-score [8] was -0.309 and the PBM binding z-score [9] was 0.615. It also gave a PBM binding z-score [10] of 0.413, a PBM binding z-score [11] of 0.4 and a PBM binding z-score [12] of -0.0368. For the same sequence, the PBM binding z-score [13] was 0.0246, the PBM binding z-score [14] was 0.0275 and the PBM binding z-score [15] was -0.179. It also gave a PBM binding z-score [16] of -0.0755, a PBM binding z-score [17] of 0.114 and a PBM binding z-score [18] of 0.029.
